Screen size: about 3,300 compounds; about 1,400 (42%) were called active. So high a share suggests a set chosen from earlier hits. Only a sample is shown. Unmarked numbers belong to inactive results.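 The calls were made as follows: active = mean inhibition across replicates above the hit cutoff derived for the earlier primary screen (cut at about 22% in these data); inactive = the rest.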
Biological target: Protein arginine N-methyltransferase 1 (Homo sapiens) (UniProt Q99873)
Assay: human PRMT1 activity-probe blockers, retest – biochemical, fluorescence polarization, triplicate, confirmation (AID 687036)
Settings: recombinant His-PRMT1, activity-based probe fluorescence polarization; at 2.79 µM; stronger effect = higher value

Sequence of Protein arginine N-methyltransferase 1 (Homo sapiens) (Q99873 whole entry, looked up): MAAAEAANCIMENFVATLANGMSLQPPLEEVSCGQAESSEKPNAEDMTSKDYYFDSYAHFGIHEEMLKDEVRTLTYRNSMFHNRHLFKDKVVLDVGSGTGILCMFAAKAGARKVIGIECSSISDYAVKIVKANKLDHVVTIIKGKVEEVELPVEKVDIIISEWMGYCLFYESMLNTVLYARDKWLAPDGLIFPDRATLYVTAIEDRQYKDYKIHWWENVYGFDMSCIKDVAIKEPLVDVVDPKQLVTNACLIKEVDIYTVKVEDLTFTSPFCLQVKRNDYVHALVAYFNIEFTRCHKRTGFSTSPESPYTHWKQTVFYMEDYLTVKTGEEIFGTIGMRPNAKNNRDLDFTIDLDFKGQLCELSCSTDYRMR

Question: Which inhibition does the source give for `O=C(Oc1ccccc1C(=S)N1CCCCC1)c1cc([N+](=O)[O-])cc([N+](=O)[O-])c1` here?
Answer: 25.5% (active)

Question: `CCN(CC)CCCC(C)n1c2nc(=O)[nH]c(=O)c-2nc2cc(Cl)ccc21` (configuration not stated) was tested. Which inhibition did it give?
Answer: 153% (active)

Question: For `Cc1cc2nc(-c3ccco3)c(Cc3cccc(F)c3)n2c(C)c1Br`, which inhibition is on record?
Answer: 20.8%

Question: `CC(C)(C)NC(=O)COc1ccc(CNc2ccc3[nH]c(=O)[nH]c3c2)cc1` was tested. Which inhibition did it give?
Answer: 4.62%

Question: For `FC(F)(F)c1nc2ccccc2nc1N/N=C/c1ccc(Cl)cc1`, which inhibition is on record?
Answer: -0.64%

Question: How did the inhibition turn out when `O=C1CC(Sc2ncn[nH]2)C(=O)N1c1ccccc1` (configuration not stated) was run?
Answer: 68.5% (active)

Question: Which inhibition does the source give for `Cn1sc(=O)c2cc(S(=O)(=O)NC3CC3)ccc21` here?
Answer: 32% (active)

Question: `S=c1[nH]nc(-c2ccccc2)n1/N=C/c1c[nH]c2ccccc12` was tested. Which inhibition did it give?
Answer: 12.4%

Question: With `COC(=O)C[n+]1cccc2ccccc21` as the compound, how does the inhibition read?
Answer: 32.6% (active)

Question: With `COC(=O)c1ccccc1SC1CC(=O)N(c2cccc(C)c2)C1=O` (configuration not stated) as the compound, how does the inhibition read?
Answer: 23.1% (active)

Question: For `CN(C)C(=S)N=c1ssc(=S)n1Cc1ccco1`, which inhibition is on record?
Answer: 15.6%

Question: `CC(=O)Nc1cc(-c2ccccc2N(C)C)cn2c(-c3ccc(F)c(Cl)c3)cnc12` was tested. Which inhibition did it give?
Answer: 1.55%

Question: Which inhibition does the source give for `COC(=O)c1ccc(NCc2cc(O)ccc2O)cc1` here?
Answer: 22.6% (active)

Question: For `Nc1c(C(=O)c2cccs2)sc2nsc(SCCN3CCCCC3)c12`, which inhibition is on record?
Answer: -5.21%

Question: For `COc1ccc(N/N=C2/CCCCC2=O)cc1`, which inhibition is on record?
Answer: 0.52%

Question: How did the inhibition turn out when `NC(=O)C1(N2CCCCC2)CCN(C2CC(=O)N(Cc3ccc(N4CCCC4=O)cc3)C2=O)CC1` (configuration not stated) was run?
Answer: 2.57%

Question: How did the inhibition turn out when `Cc1c(NC(=O)/C=C/C(=O)O)cccc1[N+](=O)[O-]` was run?
Answer: 4.54%

Question: `COc1ccc(NC(=O)c2ccc(C#CC(C)(C)O)cc2)cc1` was tested. Which inhibition did it give?
Answer: 3.21%

Question: With `O=C(O)c1ccccc1CSc1nc2ccccc2s1` as the compound, how does the inhibition read?
Answer: 33.2% (active)

Question: For `Cc1cccc(C)c1NC(=O)C(Cl)C(=O)c1ccccc1` (configuration not stated), which inhibition is on record?
Answer: 30% (active)

Question: `Cc1cccc(Oc2c([N+](=O)[O-])c(=O)n(C)c3ccccc23)c1` was tested. Which inhibition did it give?
Answer: 9.75%

Question: How did the inhibition turn out when `Cc1cccc(N2CCN(C(=O)/C=C/c3ccco3)CC2)c1C` was run?
Answer: 7.17%

Question: How did the inhibition turn out when `Fc1ccc(COc2cccc(-c3n[nH]c(=S)o3)c2)cc1` was run?
Answer: 14.3%

Question: Which inhibition does the source give for `COc1ccnc(NC(=S)N2CCN(c3ncc(C(F)(F)F)cc3Cl)CC2)c1` here?
Answer: 4.89%

Question: How did the inhibition turn out when `CCOC(=O)Cc1csc(NC(=O)CSc2nc(C)cc(=O)[nH]2)n1` was run?
Answer: 61.6% (active)

Question: How did the inhibition turn out when `CCc1ccc(NC2Nc3cc(C)nn3S2)cc1` (configuration not stated) was run?
Answer: 6.49%

Question: For `COc1ccc(Nc2nc(-c3cccnc3)nc3ccccc23)cn1`, which inhibition is on record?
Answer: 11.2%

Question: With `Cc1sc(NC(=O)c2ccc3ncsc3c2)c(C(N)=O)c1C` as the compound, how does the inhibition read?
Answer: 3.89%

Question: Which inhibition does the source give for `Cc1ccc(Cc2cnc(N)s2)o1` here?
Answer: -3.79%

Question: Which inhibition does the source give for `O=C(Cc1ccc(-c2ccccc2)cc1)NC(c1ccccc1)c1ccccc1` here?
Answer: 3.32%

Question: `COc1ccc(N=C2C=CC(=O)O2)cc1` was tested. Which inhibition did it give?
Answer: 83.2% (active)

Question: With `CC(C(=O)Nc1ccc(O)c(C(=O)O)c1)N1C(=O)/C(=C/c2cccs2)SC1=S` (configuration not stated) as the compound, how does the inhibition read?
Answer: 12%

Question: For `O=C1C=CC(=O)N1c1ccc(N2CCCCC2)cc1`, which inhibition is on record?
Answer: 82.8% (active)

Question: With `Cc1nnc(SCC2=C(C(=O)O)N3C(=O)C(NC(=O)Cn4nc(C)c(Cl)c4C)C3SC2)s1` (configuration not stated) as the compound, how does the inhibition read?
Answer: 6.51%

Question: Which inhibition does the source give for `COc1ccc(N2C(=O)CC(N3CCC(C(N)=O)CC3)C2=O)cc1` (configuration not stated) here?
Answer: 9.59%

Question: Which inhibition does the source give for `CCc1ccc(-n2c(=S)sc3c(=O)n(-c4ccccc4OC)c(=S)[nH]c32)cc1` here?
Answer: 14.1%

Question: Which inhibition does the source give for `O=C(O)c1ccc(/C=C2\SC(=S)N(NC(=O)c3ccc(Br)cc3)C2=O)cc1` here?
Answer: 2.94%

Question: Which inhibition does the source give for `NC(=O)c1c(Nc2nc3c(F)cccc3s2)sc2c1CCCC2` here?
Answer: -3.26%

Question: For `COc1ccc(C2CC(c3cccs3)=Nc3ccccc3S2)cc1OC` (configuration not stated), which inhibition is on record?
Answer: 48.6% (active)

Question: With `COc1ccc(N2C(=O)CC(Sc3n[nH]c(-c4ccc(C)cc4)n3)C2=O)cc1` (configuration not stated) as the compound, how does the inhibition read?
Answer: 59% (active)

Question: Which inhibition does the source give for `CCOc1cccc(/C=N/N2C(=O)CSC2=S)c1O` here?
Answer: 83.2% (active)

Question: How did the inhibition turn out when `O=S(=O)(c1ccc(Sc2nnc3ccccn23)nc1)N1CCOCC1` was run?
Answer: -3.1%

Question: How did the inhibition turn out when `CC(=O)NC1=NC(=O)CS1` was run?
Answer: 15.3%

Question: For `Clc1cccc(-c2nc3nc4ccccc4nc3n2Cc2ccco2)c1`, which inhibition is on record?
Answer: 19.7%

Question: How did the inhibition turn out when `Brc1ccccc1C1Nc2cccc3cccc(c23)N1` was run?
Answer: 29.4% (active)

Question: How did the inhibition turn out when `N#CC1(Nc2ccc3c4c(cccc24)CC3)CCCCC1` was run?
Answer: 10.2%

Question: Which inhibition does the source give for `Cc1ccc(OS(=O)(=O)c2ccc(-c3csc(C)n3)s2)c(C)c1` here?
Answer: 8.35%
